Measured values as given in PubChem BioAssay (NCATS).
“And” between values parts separate entries of the source, which are not always exact repeats. Equal entries are not always repeated. Results filed as inconclusive are left out. Entries that show only a call come without a potency. Some structures have more than one record in an assay (separate samples or runs), and their calls can disagree. Values without a mark were called inactive. The source made the active and inactive calls. Calls come from the whole dose curve; as a rule, active = well fitted curve in the direction sought with a large enough effect; inconclusive = small, poorly fitted or top-dose-only effect, or another doubt; inactive = no such curve, though single readings can be large; an effect the other way counts as inactive or inconclusive.

Tests used:
Es-2 = experiment: Primary qHTS to identify gynecologic anti-cancer compounds using libraries of approved drugs and bioactive compounds (AID 1345084); details: Gynecologic cancer cell panel viability, ATPlite luminescence, 48 h; series mostly up to 57.5 µM; note: nearly all actives have a fitted effect of over 55% in size
Outline: (§1)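 In this quantitative HTS, cell killing is estimated from loss of ATP-dependent luciferase light. Cells see five compound concentrations over a 48 h exposure.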

HeLa = experiment: as above; details: Gynecologic cancer cell panel viability, ATPlite luminescence, 48 h; series mostly up to 57.5 µM
Outline: as §1

JEG-3 = experiment: as above; details: Gynecologic cancer cell panel viability, ATPlite luminescence, 48 h; series mostly up to 57.5 µM
Outline: as §1

PA-1 = experiment: as above; details: Gynecologic cancer cell panel viability, ATPlite luminescence, 48 h; series mostly up to 57.5 µM
Outline: as §1

SKOV3 = experiment: as above; details: Gynecologic cancer cell panel viability, ATPlite luminescence, 48 h; series mostly up to 57.5 µM
Outline: as §1

Tov-21-G = experiment: as above; details: Gynecologic cancer cell panel viability, ATPlite luminescence, 48 h; series mostly up to 57.5 µM
Outline: as §1

Tov112D = experiment: as above; details: Gynecologic cancer cell panel viability, ATPlite luminescence, 48 h; series mostly up to 57.5 µM
Outline: as §1

[1] = Drug repurposing screens with cells derived from glioblastoma tumor samples (AID 1345199); details: GBM patient neurospheres viability, ATP luminescence, 48 h; note: nearly all actives have a fitted effect of over 40% in size; note: potency is the fitted concentration of half-maximal effect
Outline: (§2)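 Primary testing used CD133+ neurospheres from four GBM patients, seven concentrations, 48 h exposure and ATP-based viability; confirmation added three slower-growing patient lines.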

Hek293T = experiment: Primary qHTS to identify gynecologic anti-cancer compounds using libraries of approved drugs and bioactive compounds (AID 1345084); details: Gynecologic cancer cell panel viability, ATPlite luminescence, 48 h, control line for the selectivity index; series mostly up to 57.5 µM; note: nearly all actives have a fitted effect of over 55% in size
Outline: as §1

astro = experiment: Drug repurposing screens with cells derived from glioblastoma tumor samples (AID 1345199); details: viability, ATP luminescence, 48 h; series mostly up to 45.9 µM; note: nearly all actives have a fitted effect of over 40% in size; note: potency is the fitted concentration of half-maximal effect
Outline: as §2

OV90 = experiment: Primary qHTS to identify gynecologic anti-cancer compounds using libraries of approved drugs and bioactive compounds (AID 1345084); details: Gynecologic cancer cell panel viability, ATPlite luminescence, 48 h; series mostly up to 57.5 µM; note: nearly all actives have a fitted effect of over 55% in size
Outline: as §1

[2] = at 20 µM (top of the series), tumour line C
[3] = at 21.2 µM (top of the series), tumour line B
[4] = at 21.2 µM (top of the series), tumour line D
[5] = at 45.9 µM (top of the series), tumour line B
[6] = at 46.1 µM (top of the series), tumour line C
[7] = at 45.9 µM (top of the series), tumour line D

SMILES	Potency (Es-2)	Potency (HeLa)	Potency (JEG-3)	Potency (PA-1)	Potency (SKOV3)	Potency (Tov-21-G)	Potency (Tov112D)	activity, negative = cell killing [1, 2] [%]	activity, negative = cell killing [1, 3] [%]	activity, negative = cell killing [1, 4] [%]	Potency ([1]; tumour line A)	Potency (Hek293T)	activity, negative = cell killing [1, 5]	activity, negative = cell killing [1, 6]	Potency (astro)	Potency (OV90)	activity, negative = cell killing [1, 7] [%]	activity, negative = cell killing ([1]; at 46 µM (top of the series), tumour line A) [%]
CC[C@H](c1ccc(O)cc1)[C@@H](CC)c1ccc(O)cc1	inactive	inactive	inactive	inactive	inactive	inactive	inactive	-16.2	5.51	-30	14.1 µM (active)							
Cc1ccc(O)c([C@H](CCN(C(C)C)C(C)C)c2ccccc2)c1	inactive	inactive		inactive	inactive	inactive	inactive				3.98 µM (active)	inactive	-18%	-1.49%	inactive			
O=C1OC(CN2CCOCC2)CN1/N=C/c1ccc([N+](=O)[O-])o1 (stereo not drawn)	inactive	inactive	inactive	inactive	inactive	inactive	inactive	-25.2	2.66	-3.22		inactive			inactive			
Cc1cc(CC(=O)O)c(C)n1-c1ccc(Cl)cc1	inactive	inactive	inactive	inactive	inactive	inactive	inactive				25.1 µM (active)		-14.5%		inactive	inactive	3.83	
CCN(CC)CCNC(=O)c1cc(Br)c(N)cc1OC	inactive	inactive	inactive	inactive	inactive	inactive	inactive				7.94 µM (active)	inactive	-11.2%	-28.9%	inactive		-11.8	
O=[N+]([O-])c1ccc(/C=N\O)o1	inactive	inactive	inactive	inactive	inactive	inactive	inactive					inactive	-7.45%	1.04%	inactive		-31.7	
CN(C)CCC[C@@]1(c2ccc(F)cc2)OCc2cc(C#N)ccc21	inactive	inactive	inactive	inactive	inactive	inactive	inactive					inactive	11.5%	2.89%	inactive		-13.7	-29.3
CCN(CC)CCOc1ccccc1C(=O)CCc1ccccc1	inactive	inactive	inactive	inactive	inactive	inactive	inactive					inactive			inactive			
COc1cc(N)c(Cl)cc1C(=O)NC1CCN(Cc2ccccc2)CC1	inactive	inactive	inactive	inactive	inactive	inactive	inactive	12.2	-4.38	-20.9	11.2 µM (active)				inactive			
CCN(CC)CCOC(=O)C1(c2ccccc2)CCCC1	inactive	inactive	inactive	inactive	inactive	inactive	inactive					inactive	-21.1%	-29.4%	inactive		-19.5	
C=C[C@H]1CN2CC[C@H]1C[C@H]2[C@H](O)c1ccnc2ccc(OC)cc12	inactive	inactive	inactive	inactive	inactive	inactive	inactive				11.2 µM (active) and 17.8 µM (active)	inactive	-17.2% and -20.5%	-25.6% and -17.6%	inactive			
O=C(Oc1cccc2cccnc12)c1ccccc1	inactive	inactive	inactive			inactive	inactive					inactive	-24.1%	-9.14%	inactive	inactive	-26.2	
CCOC(=O)c1c(N)sc2c1CCN(Cc1ccccc1)C2	inactive	inactive	inactive		inactive	inactive	inactive				11.2 µM (active)	inactive		-15.7%	inactive			
Oc1ccccc1C=NCc1ccccc1	inactive	inactive	inactive		inactive	inactive	inactive					inactive	-13.2%	-2.77%	inactive		-14.3	
CC(=C(CCOC(=O)C(C)C)SSC(CCOC(=O)C(C)C)=C(C)N(C=O)Cc1cnc(C)nc1N)N(C=O)Cc1cnc(C)nc1N	inactive	inactive	inactive	inactive	inactive	inactive	inactive						1.68%	-16.1%	inactive	inactive	3.5	
